Active and inactive are the calls of the source. The calls were made as follows: active = hit-call score of the fitted dose curve at least 0.9, where 1 is the maximum; inactive = score below 0.9.
What was measured:
[1] = read-out: Interleukin-1 alpha (IL1a), IL1A (gene 3552); experiment: BSK_KF3CT_IL1a: BioMAP Diversity Plus: KF3CT Assay for Interleukin-1 alpha (IL1a) Biomarker Activity (AID 2283070); conditions: primary human keratinocytes with fibroblasts; actives raise or lower the signal
Method in brief: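 Chemicals were dosed onto co-cultured human keratinocytes and foreskin fibroblasts, IL-1a was quantified by ELISA at 24 h, and activity was fitted in both directions relative to DMSO controls.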

[2] = read-out: TIMP metallopeptidase inhibitor 2 (TIMP2), TIMP2 (gene 7077); experiment: BSK_KF3CT_TIMP2: BioMAP Diversity Plus: KF3CT Assay for TIMP metallopeptidase inhibitor 2 (TIMP2) Biomarker Activity (AID 2283071); conditions: primary human keratinocytes with fibroblasts; actives raise or lower the signal
Method in brief: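 Cells: human keratinocytes co-cultured with foreskin fibroblasts. Treat with chemical, 24 h. Measure TIMP-2 by ELISA; fit curves bidirectionally vs DMSO baseline.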

[3] = read-out: Transforming growth factor beta 1 (TGFb1), TGFB1 (gene 7040); experiment: BSK_KF3CT_TGFb1: BioMAP Diversity Plus: KF3CT Assay for Transforming growth factor beta 1 (TGFb1) Biomarker Activity (AID 2283072); conditions: primary human keratinocytes with fibroblasts; actives raise or lower the signal
Method in brief: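 Primary human skin cells (keratinocytes, foreskin fibroblasts) were co-cultured, exposed to test chemical and sampled at 24 h. TGF-b1 levels were measured by ELISA and fitted bidirectionally relative to DMSO.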

[4] = read-out: C-C motif chemokine 2 (Homo sapiens) (UniProt P13500); experiment: BSK_KF3CT_MCP1: BioMAP Diversity Plus: KF3CT Assay for Monocyte Chemoattractant Protein 1 (MCP1/CCL2) Biomarker Activity (AID 2283073); conditions: primary human keratinocytes with fibroblasts; actives raise or lower the signal
Method in brief: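 Keratinocytes and foreskin fibroblasts were co-cultured, dosed with chemical, and sampled 24 h later. MCP-1 was quantified by ELISA, and the endpoint was analyzed with bidirectional fitting using DMSO as negative control.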

[5] = read-out: Matrix Metallopeptidase 9 (MMP9), MMP9 (gene 4318); experiment: BSK_KF3CT_MMP9: BioMAP Diversity Plus: KF3CT Assay for Matrix Metallopeptidase 9 (MMP9) Biomarker Activity (AID 2283074); conditions: primary human keratinocytes with fibroblasts; actives raise or lower the signal;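 as to AC50: MMP9 protein level quantified by ELISA in the co-culture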
Method in brief: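 Human keratinocyte/foreskin fibroblast co-culture; compound added; 24 h; MMP-9 by ELISA; bidirectional fit vs DMSO baseline.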

[6] = read-out: urokinase plasminogen activator (uPA), PLAU (gene 5328); experiment: BSK_KF3CT_uPA: BioMAP Diversity Plus: KF3CT Assay for urokinase plasminogen activator (uPA) Biomarker Activity (AID 2283075); conditions: primary human keratinocytes with fibroblasts; actives raise or lower the signal
Method in brief: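 ELISA readout of uPA, analyzed for signal gain or loss relative to DMSO, from a human primary keratinocyte–foreskin fibroblast co-culture measured 24 h after chemical treatment.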

[7] = read-out: Interleukin-8 (IL8), CXCL8 (gene 3576); experiment: BSK_LPS_IL8: BioMAP Diversity Plus: LPS Assay for Interleukin-8 (IL8) Biomarker Activity (AID 2283078); conditions: primary human HUVEC with PBMC; actives raise or lower the signal
Method in brief: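 Endothelial cells and PBMC from human donors are co-cultured, treated with chemicals and LPS, then assayed for IL-8 by ELISA after 24 h. Parallel SRB staining (0.1% SRB after 10% TCA fixation, 560 nm) flags cytotoxicity.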

[8] = BSK_LPS_SRB: Viability Assessment in the BioMAP Diversity Plus: LPS Assay (AID 2283079); conditions: primary human HUVEC with PBMC;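 also: total protein by sulforhodamine B absorbance as a cytotoxicity measure; measured one day after compound addition; fitted in both directions against DMSO so loss or gain of signal counts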
Method in brief: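 Overt cytotoxicity was gauged by sulforhodamine B total-protein staining in a primary human vascular endothelial and mononuclear cell co-culture 24 h post-dosing. Activity was fitted in both directions relative to DMSO.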

[9] = read-out: E-selectin (Homo sapiens) (UniProt P16581); experiment: BSK_LPS_Eselectin: BioMAP Diversity Plus: LPS Assay for Eselectin Biomarker Activity (AID 2283077); conditions: primary human HUVEC with PBMC; actives raise or lower the signal
Method in brief: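 Signal of E-selectin, detected by ELISA, served as the endpoint; cells were umbilical vein endothelium with PBMC, read 24 h after treatment. DMSO defined baseline, and both increases and decreases were fitted.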

Measured: AC50

E-selectin (Homo sapiens), sequence (P16581 whole entry, looked up): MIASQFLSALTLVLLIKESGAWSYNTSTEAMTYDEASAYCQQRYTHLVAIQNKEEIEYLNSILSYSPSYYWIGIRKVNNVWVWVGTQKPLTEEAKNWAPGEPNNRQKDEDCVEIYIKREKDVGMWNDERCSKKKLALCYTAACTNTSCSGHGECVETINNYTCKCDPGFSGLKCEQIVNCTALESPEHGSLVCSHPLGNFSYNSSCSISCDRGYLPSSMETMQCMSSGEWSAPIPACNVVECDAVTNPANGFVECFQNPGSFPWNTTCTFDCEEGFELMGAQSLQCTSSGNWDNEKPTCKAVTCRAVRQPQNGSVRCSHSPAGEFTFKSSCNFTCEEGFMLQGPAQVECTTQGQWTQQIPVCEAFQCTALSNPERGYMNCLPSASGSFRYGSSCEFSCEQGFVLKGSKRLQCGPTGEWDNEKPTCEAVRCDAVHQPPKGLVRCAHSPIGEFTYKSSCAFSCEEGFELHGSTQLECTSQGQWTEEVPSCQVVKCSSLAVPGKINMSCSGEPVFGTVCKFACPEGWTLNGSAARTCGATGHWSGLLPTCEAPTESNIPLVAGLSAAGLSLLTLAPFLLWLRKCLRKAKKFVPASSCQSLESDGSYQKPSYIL

O=C(Nc1ccccc1)Nc1ccnc(Cl)c1
inactive: [1] | [2] | [3] | [4] | [5] | [6] | [8]
active: [7] 15 µM

Fc1ccc(Oc2ccnc3cc(Cl)cc(Cl)c23)cc1
inactive: [1] | [2] | [3] | [4] | [6]
active: [5] 12.9 µM | [7] 28.8 µM | [8] 24 µM

O=C(O)COc1nc(Cl)c(Cl)cc1Cl
inactive: [1] | [2] | [3] | [4] | [5] | [6] | [7] | [8]

CCOC(=O)CC(SP(=S)(OC)OC)C(=O)OCC (stereo not drawn)
inactive: [1] | [2] | [3] | [4] | [5] | [6] | [9] | [7] | [8]

CCc1nn(C)c(C(=O)NCc2ccc(C(C)(C)C)cc2)c1Cl
active: [1] 29.5 µM | [2] 27.7 µM | [4] 27.1 µM | [5] 30.6 µM | [6] 35.4 µM | [7] 20 µM | [8] 30 µM
inactive: [3]

COP(=S)(OC)Oc1nc(Cl)c(Cl)cc1Cl
inactive: [1] | [2] | [3] | [4] | [5] | [6] | [7] | [8]

CNC(=S)S
active: [7] 20.8 µM | [8] 26.1 µM
inactive: [1] | [2] | [3] | [4] | [5] | [6]

CCOP(=S)(OCC)SCn1c(=O)oc2cc(Cl)ccc21
inactive: [1] | [2] | [3] | [4] | [5] | [6]
active: [7] 16.9 µM | [8] 31.6 µM

CCNc1nc(Cl)nc(NC(C)C)n1
inactive: [1] | [2] | [3] | [4] | [5] | [6] | [7] | [8]

Cc1c(F)c(F)c(COC(=O)C2C(/C=C(\Cl)C(F)(F)F)C2(C)C)c(F)c1F (stereo not drawn)
inactive: [1] | [2] | [3] | [4] | [6] | [8]
active: [5] 2.72 µM | [7] 12.2 µM

C#CCOS(=O)OC1CCCCC1Oc1ccc(C(C)(C)C)cc1 (stereo not drawn)
inactive: [3]
active: [1] 14.8 µM | [2] 14 µM | [4] 10.2 µM | [5] 12.1 µM | [6] 14.3 µM | [7] 6.7 µM | [8] 12.6 µM

CCCCNC(=O)n1c(NC(=O)OC)nc2ccccc21
inactive: [2] | [3] | [4] | [5] | [6] | [7]
active: [1] 20 µM | [8] 7.48 µM

Oc1ccccc1-c1ccccc1
inactive: [1] | [2] | [3] | [4] | [5] | [6] | [7] | [8]

N#Cc1nn(-c2c(Cl)cc(C(F)(F)F)cc2Cl)c(N)c1S(=O)C(F)(F)F (stereo not drawn)
inactive: [1] | [2] | [3] | [4] | [5] | [6]
active: [7] 23.4 µM | [8] 31.4 µM

COc1nc(NC(C)C)nc(NC(C)C)n1
inactive: [1] | [2] | [3] | [4] | [5] | [6] | [7] | [8]

N#CC(CCc1ccc(Cl)cc1)(Cn1cncn1)c1ccccc1 (stereo not drawn)
inactive: [1] | [2] | [3] | [4] | [5] | [6] | [7] | [8]

CN(C)C(=S)SSC(=S)N(C)C
active: [1] 6.44 µM | [2] 6.4 µM | [3] 8.71 µM | [4] 5.09 µM | [5] 7.1 µM | [6] 10.3 µM | [7] 26.5 µM | [8] 22.9 µM

CC(C)C1(C)N=C(c2nc3ccccc3cc2C(=O)O)NC1=O (stereo not drawn)
inactive: [1] | [2] | [3] | [4] | [5] | [6] | [7] | [8]

CC(Oc1ccc(Cl)cc1Cl)C(=O)O (stereo not drawn)
inactive: [1] | [2] | [3] | [4] | [5] | [6] | [7] | [8]
